Laboratory results from PubChem BioAssay (EPA / NIEHS).
Inconclusive results are not listed. The source made the active and inactive calls. How the source made its calls, unless noted: active means hit-call score of the fitted dose curve at least 0.9, where 1 is the maximum; inactive means score below 0.9.

Key:
[1] = molecular target: human Thyroid Receptor alpha (THRa1), THRA (gene 7067) (UniProt P10827); experiment: ATG_THRa1_TRANS: Attagene TRANS-FACTORIAL HepG2 Assay for human Thyroid Receptor alpha (THRa1) (AID 2283014; active means hit-call score of the fitted dose curve at least 0.9, where 1 is the maximum)
In short: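 HepG2 cells transiently transfected with chimeric NR-Gal4 and GAL4-UAS reporter units, dosed 24 h. Reporter mRNA quantified by RT-PCR, fluorescent labeling, HpaI digestion and capillary electrophoresis; gain-of-signal fit versus DMSO.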

[2] = molecular target: human Vitamin D Receptor (VDR), VDR (gene 7421) (UniProt P11473); experiment: ATG_VDR_TRANS: Attagene TRANS-FACTORIAL HepG2 Assay for human Vitamin D Receptor (VDR) (AID 2283022; active means hit-call score of the fitted dose curve at least 0.9, where 1 is the maximum)
In short: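 HepG2 cells were transiently transfected with GAL4-UAS reporter units and a chimeric VDR-Gal4 construct, then dosed for 24 hours. Reporter mRNA was quantified by RT-PCR, fluorescent labeling, HpaI digestion and capillary electrophoresis; gain of signal analysed vs DMSO.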

[3] = read-out: E-selectin (Homo sapiens) (UniProt P16581); experiment: BSK_3C_Eselectin: BioMAP Diversity Plus: 3C Assay for Eselectin Biomarker Activity (AID 2283015); details: primary human endothelial cells (HUVEC); actives raise or lower the signal;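 on outcome: cell surface E-selectin protein quantified by ELISA 24 h after dosing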
In short: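 Primary human umbilical vein endothelial cells (3C system), read 24 h after compound addition; E-selectin measured by ELISA. Bidirectional curve fitting against DMSO baseline; cytotoxicity by parallel SRB total-protein staining.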

[4] = read-out: Interleukin-1 alpha (IL1a), IL1A (gene 3552); experiment: BSK_BE3C_IL1a: BioMAP Diversity Plus: BE3C Assay for Interleukin-1 alpha (IL1a) Biomarker Activity (AID 2283016); details: primary human bronchial epithelial cells; actives raise or lower the signal
In short: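 IL-1a measured by ELISA after 24 h treatment of human primary bronchial epithelial cells, with gain or loss of signal fitted versus DMSO. Parallel cultures stained with SRB gauge overt cytotoxicity.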

[5] = read-out: Monocyte Chemoattractant Protein-1 (MCP1), CCL2 (gene 6347); experiment: BSK_3C_MCP1: BioMAP Diversity Plus: 3C Assay for Monocyte Chemoattractant Protein-1 (MCP1) Biomarker Activity (AID 2283017); details: primary human endothelial cells (HUVEC); actives raise or lower the signal
In short: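 Human umbilical vein endothelial cells (3C system) exposed to chemicals for 24 h; MCP-1 quantified by ELISA against the DMSO baseline with bidirectional fitting, and parallel SRB staining used to assess cytotoxicity.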

[6] = read-out: Monocyte Chemoattractant Protein-1 (MCP1), CCL2 (gene 6347); experiment: BSK_4H_MCP1: BioMAP Diversity Plus: 4H Assay for Monocyte Chemoattractant Protein-1 (MCP1) Biomarker Activity (AID 2283018); details: primary human endothelial cells (HUVEC); actives raise or lower the signal
In short: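 ELISA of MCP-1 (CCL2) 24 h after chemical dosing of HUVEC in the BioMAP 4H system. Gain or loss versus DMSO fitted; parallel SRB staining (560 nm) tracked overt cytotoxicity.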

[7] = read-out: Human Leukocyte Antigen - DR isotype (HLADR), HLA-DRA (gene 3122); experiment: BSK_3C_HLADR: BioMAP Diversity Plus: 3C Assay for Human Leukocyte Antigen - DR isotype (HLADR) Biomarker Activity (AID 2283019); details: primary human endothelial cells (HUVEC); actives raise or lower the signal
In short: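 HUVEC monoculture, HLA-DR measured by ELISA 24 h after chemical dosing. Fitted bidirectionally against DMSO baseline; parallel SRB staining assessed cytotoxicity, with 3C proliferation read by SRB at 48 h.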

[8] = read-out: Interleukin-8 (IL8), CXCL8 (gene 3576); experiment: BSK_3C_IL8: BioMAP Diversity Plus: 3C Assay for Interleukin-8 (IL8) Biomarker Activity (AID 2283020); details: primary human endothelial cells (HUVEC); actives raise or lower the signal
In short: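 IL-8 was measured by ELISA in HUVEC cultures 24 h after chemical dosing, with gain or loss of signal fitted relative to DMSO. Parallel SRB total-protein staining tracked overt cytotoxicity.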

[9] = read-out: Monokine induced gamma interferon (MIG), CXCL9 (gene 4283); experiment: BSK_3C_MIG: BioMAP Diversity Plus: 3C Assay for Monokine induced gamma interferon (MIG) Biomarker Activity (AID 2283021); details: primary human endothelial cells (HUVEC); actives raise or lower the signal;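 on AC50: MIG protein level measured by immunoassay in the treated endothelial cultures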
In short: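 ELISA measurement of MIG in human umbilical vein endothelial cells 24 h after treatment. Cytotoxicity tracked by SRB staining in parallel cultures; gain or loss of signal fitted relative to DMSO.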

[10] = BSK_3C_SRB: Viability Assessment in the BioMAP Diversity Plus: 3C Assay (AID 2283023); details: primary human endothelial cells (HUVEC);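 further: fitted both ways against DMSO so a hit may be signal rise or drop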
In short: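 Human umbilical vein endothelial cells in the 3C system, treated 24 h. Total protein measured by 0.1% sulforhodamine B staining after 10% TCA fixation, read at 560 nm; bidirectional fit versus DMSO.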

[11] = read-out: Matrix Metallopeptidase 1 (MMP1), MMP1 (gene 4312); experiment: BSK_BE3C_MMP1: BioMAP Diversity Plus: BE3C Assay for Matrix Metallopeptidase 1 (MMP1) Biomarker Activity (AID 2283024); details: primary human bronchial epithelial cells; actives raise or lower the signal
In short: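 ELISA measurement of MMP-1 after 24 h compound exposure of primary human bronchial epithelial cells. Changes in either direction fitted relative to DMSO; parallel SRB staining checked overt cytotoxicity.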

[12] = BSK_3C_Vis: BioMAP Diversity Plus: 3C Assay for Morphology Visualization (AID 2283025); details: primary human endothelial cells (HUVEC);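 further: light microscopy image of cell morphology used as background control; fitted both ways so gain or loss versus DMSO counts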
In short: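 Light-microscopy visualization of HUVEC cultures at 24 h post-treatment, with DMSO as baseline for bidirectional fitting.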

[13] = read-out: Pselectin, SELP (gene 6403); experiment: BSK_4H_Pselectin: BioMAP Diversity Plus: 4H Assay for Pselectin Biomarker Activity (AID 2283026); details: primary human endothelial cells (HUVEC); actives raise or lower the signal
In short: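 ELISA of surface P-selectin on HUVEC, 24 h after dosing, with parallel SRB staining (0.1% after 10% TCA fixation, 560 nm) for overt cytotoxicity. Activity fitted in both directions relative to DMSO.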

[14] = BSK_BE3C_SRB: Viability Assessment in the BioMAP Diversity Plus: BE3C Assay (AID 2283028); details: primary human bronchial epithelial cells;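 on AC50: fitted both ways so AC50 may mark signal gain or loss versus DMSO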
In short: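 Human bronchial epithelial primary cells in confluent culture, 24 h after chemical dosing; total protein by 0.1% SRB staining after 10% TCA fixation, read at 560 nm. Bidirectional fitting versus DMSO baseline.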

[15] = read-out: Thrombomodulin, THBD (gene 7056); experiment: BSK_3C_Thrombomodulin: BioMAP Diversity Plus: 3C Assay for Thrombomodulin Biomarker Activity (AID 2283029); details: primary human endothelial cells (HUVEC); actives raise or lower the signal
In short: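 ELISA measurement of thrombomodulin on HUVEC surface 24 h after chemical dosing; activity fitted in both directions relative to DMSO vehicle.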

[16] = read-out: Vascular endothelial growth factor receptor 2 (Homo sapiens) (UniProt P35968); experiment: BSK_4H_VEGFRII: BioMAP Diversity Plus: 4H Assay for Vascular endothelial growth factor receptor 2 (VEGFR2) Biomarker Activity (AID 2283031); details: primary human endothelial cells (HUVEC); actives raise or lower the signal;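 on AC50: cell-surface VEGFR2 protein level quantified by ELISA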
In short: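 Primary human umbilical vein endothelial cells (4H system), 24 h exposure; cell-surface VEGFR2 measured by ELISA. Bidirectional fitting versus DMSO; cytotoxicity checked in parallel by SRB total-protein staining.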

[17] = read-out: Human Leukocyte Antigen - DR isotype (HLADR), HLA-DRA (gene 3122); experiment: BSK_BE3C_HLADR: BioMAP Diversity Plus: BE3C Assay for Human Leukocyte Antigen - DR isotype (HLADR) Biomarker Activity (AID 2283032); details: primary human bronchial epithelial cells; actives raise or lower the signal
In short: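 Cell-surface HLA-DR ELISA readout at 24 h after dosing in the BE3C primary human lung bronchial epithelial system; gain or loss of signal against DMSO, with parallel sulforhodamine B staining of total protein for overt cytotoxicity.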

[18] = read-out: Vascular cell adhesion molecule 1 (VCAM1), VCAM1 (gene 7412); experiment: BSK_4H_VCAM1: BioMAP Diversity Plus: 4H Assay for Vascular cell adhesion molecule 1 (VCAM1) Biomarker Activity (AID 2283033); details: primary human endothelial cells (HUVEC); actives raise or lower the signal;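 on outcome: cell-surface VCAM-1 protein measured by ELISA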
In short: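 VCAM-1 ELISA read 24 h after chemical dosing of HUVEC in the BioMAP 4H system, with gain or loss of signal fitted relative to DMSO. Parallel SRB staining (560 nm) checked overt cytotoxicity.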

[19] = read-out: Interferon-gamma inducible Protein 10 (IP10), CXCL10 (gene 3627); experiment: BSK_BE3C_IP10: BioMAP Diversity Plus: BE3C Assay for Interferon-gamma inducible Protein 10 (IP10) Biomarker Activity (AID 2283034); details: primary human bronchial epithelial cells; actives raise or lower the signal
In short: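 IP-10 quantified by ELISA in human primary bronchial epithelial cell cultures at 24 hours post-dosing. Gain or loss of signal fitted relative to DMSO; parallel SRB staining assessed overt cytotoxicity.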

Chain of human Thyroid Receptor alpha (THRa1), THRA (gene 7067) (P10827 whole entry, looked up, the tested form may be a part): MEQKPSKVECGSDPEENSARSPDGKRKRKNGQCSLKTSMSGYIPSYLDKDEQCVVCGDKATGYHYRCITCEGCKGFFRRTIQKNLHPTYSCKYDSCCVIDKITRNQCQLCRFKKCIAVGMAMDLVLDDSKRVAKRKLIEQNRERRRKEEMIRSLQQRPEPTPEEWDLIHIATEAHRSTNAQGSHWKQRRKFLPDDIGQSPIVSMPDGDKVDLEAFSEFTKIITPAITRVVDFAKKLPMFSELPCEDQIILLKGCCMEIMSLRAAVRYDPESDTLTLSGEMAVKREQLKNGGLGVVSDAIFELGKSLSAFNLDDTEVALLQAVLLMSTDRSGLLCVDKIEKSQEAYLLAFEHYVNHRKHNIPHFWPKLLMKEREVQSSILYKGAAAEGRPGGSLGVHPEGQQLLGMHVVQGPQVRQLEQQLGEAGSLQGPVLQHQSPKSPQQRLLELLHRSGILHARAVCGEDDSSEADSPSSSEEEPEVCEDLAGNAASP
Chain of human Vitamin D Receptor (VDR), VDR (gene 7421) (P11473 whole entry, looked up, the tested form may be a part): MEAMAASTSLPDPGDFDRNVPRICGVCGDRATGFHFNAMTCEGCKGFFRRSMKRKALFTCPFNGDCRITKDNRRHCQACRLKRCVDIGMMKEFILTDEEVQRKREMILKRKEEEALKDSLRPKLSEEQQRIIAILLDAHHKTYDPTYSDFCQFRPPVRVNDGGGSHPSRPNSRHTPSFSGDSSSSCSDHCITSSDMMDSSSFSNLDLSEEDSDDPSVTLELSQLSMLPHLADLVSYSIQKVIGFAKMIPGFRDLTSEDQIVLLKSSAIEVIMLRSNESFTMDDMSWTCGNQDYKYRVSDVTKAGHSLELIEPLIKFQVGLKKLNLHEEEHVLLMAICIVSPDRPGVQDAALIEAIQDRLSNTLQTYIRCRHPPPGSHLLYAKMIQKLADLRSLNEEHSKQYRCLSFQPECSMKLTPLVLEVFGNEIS
Chain of E-selectin (Homo sapiens) (P16581 whole entry, looked up): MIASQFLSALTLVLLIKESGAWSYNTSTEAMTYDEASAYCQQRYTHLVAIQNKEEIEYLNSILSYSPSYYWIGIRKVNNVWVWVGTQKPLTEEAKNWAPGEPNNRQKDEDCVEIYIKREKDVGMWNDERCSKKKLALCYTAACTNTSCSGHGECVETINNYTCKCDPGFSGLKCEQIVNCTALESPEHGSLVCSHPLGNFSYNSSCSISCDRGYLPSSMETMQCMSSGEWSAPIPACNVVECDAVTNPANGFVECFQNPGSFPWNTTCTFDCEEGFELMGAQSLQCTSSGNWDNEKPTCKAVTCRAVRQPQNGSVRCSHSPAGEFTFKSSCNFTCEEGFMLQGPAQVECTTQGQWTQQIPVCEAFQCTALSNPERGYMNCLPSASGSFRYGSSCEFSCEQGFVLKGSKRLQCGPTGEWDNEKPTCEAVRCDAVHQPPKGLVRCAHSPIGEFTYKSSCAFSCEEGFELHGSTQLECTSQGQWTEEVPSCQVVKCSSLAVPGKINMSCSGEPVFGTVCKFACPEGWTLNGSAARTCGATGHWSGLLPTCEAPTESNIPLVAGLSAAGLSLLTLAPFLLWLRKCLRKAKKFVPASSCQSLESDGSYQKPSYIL

C=C(C)c1cccc(C(C)(C)N=C=O)c1
outcome [1]: inactive | outcome [2]: inactive

OC1CCCC1
outcome [1]: inactive | outcome [2]: inactive

C=CC(=O)OCC(Br)CBr (stereo not drawn)
outcome [1]: inactive | AC50 [3]: 20 µM (active) | AC50 [4]: 20 µM (active) | AC50 [5]: 31.8 µM (active) | AC50 [6]: 26.6 µM (active) | AC50 [7]: 5.44 µM (active) | AC50 [8]: 20 µM (active) | AC50 [9]: 33 µM (active) | AC50 [10]: 32.5 µM (active) | outcome [11]: inactive | AC50 [12]: 16.6 µM (active) | AC50 [13]: 20 µM (active) | outcome [14]: inactive | outcome [15]: inactive | AC50 [16]: 37 µM (active) | AC50 [17]: 14.4 µM (active) | AC50 [18]: 20 µM (active) | AC50 [19]: 23.3 µM (active)

NC(=O)NNC(N)=O
outcome [1]: inactive | outcome [2]: inactive

COC(F)(F)C(F)(C(F)(F)F)C(F)(F)F
outcome [1]: inactive | outcome [2]: inactive

CC(C)(c1cc(Br)c(OCCO)c(Br)c1)c1cc(Br)c(OCCO)c(Br)c1
outcome [1]: inactive | AC50 [3]: 16.2 µM (active) | outcome [4]: inactive | AC50 [5]: 11.7 µM (active) | AC50 [6]: 5.24 µM (active) | AC50 [7]: 18.6 µM (active) | AC50 [8]: 16.2 µM (active) | AC50 [9]: 27.6 µM (active) | outcome [2]: inactive | AC50 [10]: 19.3 µM (active) | AC50 [11]: 0.911 µM (active) | AC50 [13]: 8.19 µM (active) | outcome [14]: inactive | AC50 [15]: 28.6 µM (active) | AC50 [16]: 9.45 µM (active) | outcome [17]: inactive | AC50 [18]: 11.4 µM (active) | AC50 [19]: 4.54 µM (active)

C=C[Si](OC(C)=O)(OC(C)=O)OC(C)=O
outcome [1]: inactive | outcome [3]: inactive | outcome [4]: inactive | outcome [5]: inactive | outcome [6]: inactive | outcome [7]: inactive | outcome [8]: inactive | outcome [9]: inactive | outcome [10]: inactive | outcome [11]: inactive | outcome [13]: inactive | outcome [14]: inactive | outcome [15]: inactive | outcome [16]: inactive | outcome [17]: inactive | outcome [18]: inactive | outcome [19]: inactive

Nc1ncn([C@@H]2O[C@H](CO)[C@@H](O)[C@H]2O)c(=O)n1
outcome [1]: inactive | outcome [2]: inactive

O=C1CCCC(=O)O1
outcome [1]: inactive | outcome [2]: inactive

O=C(Cl)c1cc(C(=O)Cl)cc(C(=O)Cl)c1
outcome [1]: inactive | AC50 [3]: 15.1 µM (active) | AC50 [4]: 29.5 µM (active) | AC50 [5]: 11.6 µM (active) | AC50 [6]: 12.8 µM (active) | AC50 [7]: 10.5 µM (active) | AC50 [8]: 9.93 µM (active) | AC50 [9]: 29.3 µM (active) | AC50 [10]: 20 µM (active) | AC50 [11]: 20 µM (active) | AC50 [12]: 12.5 µM (active) | AC50 [13]: 11.6 µM (active) | AC50 [14]: 29.1 µM (active) | outcome [15]: inactive | outcome [16]: inactive | AC50 [17]: 28.8 µM (active) | AC50 [18]: 14.8 µM (active) | AC50 [19]: 30.4 µM (active)
